Assay outcomes (PubChem BioAssay)
HepG2 tox – counter-screen for TGF-b inhibitors: cytotoxicity in HepG2 cells; HepG2 CAGA-GFP viability, ATP luminescence, 18 h; Potency, µM (doses to about 46.1 µM), without a hit: at the highest dose activity change, negative = cytotoxicity, actives largely listed as cytotoxic; 0.76% of 410,000 active; AID 588856
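HepG2 CAGA-GFP cells (1000/well, DMEM with 1% FBS) received compound, then TGF-beta at 500 pg/mL final, and were incubated 18 hours at 37 degrees C. Viability was read by CellTiter-Glo luminescence. Media-only wells were set as complete cell-killing and DMSO as no toxicity.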
DT40 TDP1 CPT – DT40-hTDP1 cell growth loss with CPT | chicken DT40 Tdp1-/-;hTDP1 cells + 20 nM CPT, ATP luminescence, 48 h | Potency, µM (series often up to 46.2 µM), for the others: top-dose activity change, negative = growth inhibition, most hits filed as inhibitors | 12% of 420,000 active | AID 686979; also: % is scaled to controls: 0 for no effect and ±100 for the full control effect; nearly all actives have a fitted effect of over 55% in size
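Chicken DT40 Tdp1-/- cells complemented with human TDP1, 400 cells/well, exposed to compounds plus 20 nM camptothecin for at least 48 h at 37 C; viability read as ATP content by CellTiter-Glo luminescence.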
DT40 TDP1 no CPT – qHTS for Inhibitors of human tyrosyl-DNA phosphodiesterase 1 (TDP1): qHTS in cells in absence of CPT | DT40 Tdp1-/- hTDP1 cells, no CPT, ATP luminescence, 48 h | Potency, µM (doses to about 46.2 µM), inactives show at the top dose activity change, negative = growth inhibition, hits mostly inhibitors | 15% of 420,000 active | AID 686978, 2013; also: % is scaled to controls: 0 for no effect and ±100 for the full control effect; nearly all actives have a fitted effect of over 55% in size
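Chicken DT40 Tdp1-/- cells stably complemented with human TDP1 were seeded at 400 cells/well with DMSO in place of 20 nM camptothecin. After compound pinning, cells grew at least 48 hr at 37 °C; viability read by CellTiter-Glo luminescence.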
TGFb SMAD3 inh – blocks TGF-b signaling; HepG2 CAGA-GFP TGF-b/SMAD3 reporter, GFP fluorescence, 18 h; TGF-beta stimulated, 500 pg/mL final; Potency, µM (highest dose often 46.1 µM), inactives show at the top dose activity, negative = inhibition, usual class: inhibitors; 1.2% of 410,000 active; AID 588855; also: % is scaled to controls: 0 for no effect and ±100 for the full control effect; nearly all actives have a fitted effect of over 65% in size
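Using HEPG2 CAGA-GFP reporter cells at 1000 cells/well, we pinned test compounds, stimulated with recombinant TGF-beta (500 pg/mL final) and measured total well GFP after 18 h.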
HT1080 IDH1KD tx – kills HT-1080 cells with IDH1 knockdown. HT-1080 IDH1 knockdown viability, ATP luminescence, 48 h. Potency, µM (top dose mostly 46.1 µM), inactives show at the top dose activity, negative = toxicity, hits mostly cytotoxic. 2% of 360,000 active. AID 686971;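 also: 0% = DMSO wells and -100% = cell-free medium wells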
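HT-1080-IDH1KD cells (IDH1 knocked down), 750/well in RPMI with 5% FBS, treated with compound 48 h at 37 degrees C. Viability by CellTiter-Glo luminescence, normalised to DMSO and no-cell wells; concentration-response curves classed.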
HT1080-NT tox – kills 2HG-producing HT-1080-NT fibrosarcoma cells; HT-1080-NT fibrosarcoma viability, CellTiter-Glo ATP luminescence, 48 h; Potency, µM (doses to about 46.1 µM), for the others: at the highest dose activity, negative = less viability, usual class: cytotoxic; 1.6% of 360,000 active; AID 686970;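 also: NT is the 2HG producing partner of a matched IDH1 knockdown line; 0% = DMSO-treated cells and -100% = media-only wells without cells; nearly all actives have a fitted effect of over 55% in size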
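Viability by CellTiter-Glo luminescence after 48 h compound exposure at 37C of HT-1080-NT cells (750/well, RPMI, 5% FBS). % activity scaled between DMSO wells and medium-only wells, then curve-fitted and categorized by curve class.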
The depositor's hits bear a star; [ ] = dose if it differs, or a comment. Rows were chosen to be rich in hits. Some 17% of all compounds tested hit in one or more screens of this group. Calls follow the shape of the dose curve; as a rule, active = well fitted curve in the direction sought with a large enough effect; inconclusive = small, poorly fitted or top-dose-only effect, or another doubt; inactive = no such curve, though single readings can be large; an effect the other way counts as inactive or inconclusive. Potency is read from the fitted curve at half-maximal effect.

How did CCOC(=O)C1=C(CC)Nc2ccccc2N=C1NC(=O)c1ccc(OC)c(S(=O)(=O)N2CCOCC2)c1 do in these assays?
HepG2 tox: -13%; DT40 TDP1 CPT: inconclusive; DT40 TDP1 no CPT: inconclusive; TGFb SMAD3 inh: 2%; HT1080 IDH1KD tx: 9%; HT1080-NT tox: 1%

What do the screens show for `CCN(CC)S(=O)(=O)c1ccc(S(=O)(=O)Nc2c(C)nn(C)c2C)cc1`?
HepG2 tox: -17%; DT40 TDP1 CPT: 6.5µM*; DT40 TDP1 no CPT: 4.6µM*; TGFb SMAD3 inh: -11%; HT1080 IDH1KD tx: inconclusive; HT1080-NT tox: 16µM*

How did O=C(CS(=O)(=O)c1ccccc1)c1ccc2c(c1)OCCO2 do in these assays?
HepG2 tox: -11%; DT40 TDP1 CPT: 15µM*; DT40 TDP1 no CPT: 18µM*; TGFb SMAD3 inh: 19%; HT1080 IDH1KD tx: 3%; HT1080-NT tox: 1%

What do the screens show for `CCc1nc2ccc(C(=O)NCc3ccccc3OC)cn2c1N(CC)CCOC`?
HepG2 tox: -2%; DT40 TDP1 CPT: 16µM*; DT40 TDP1 no CPT: 16µM*; TGFb SMAD3 inh: inconclusive; HT1080 IDH1KD tx: 22%; HT1080-NT tox: 12%

How did COC(=O)C(C(=O)OC)C(c1ccccc1)C(C(=O)c1ccccc1)[N+](=O)[O-] (stereo not drawn) do in these assays?
HepG2 tox: 19%; DT40 TDP1 CPT: 16%; DT40 TDP1 no CPT: -21%; TGFb SMAD3 inh: -8%; HT1080 IDH1KD tx: 5%; HT1080-NT tox: 25%

What do the screens show for `O=C(Nc1c(F)c(F)c(F)c(F)c1F)c1ccc(Br)o1`?
HepG2 tox: -51%; DT40 TDP1 CPT: -22%; DT40 TDP1 no CPT: inconclusive; TGFb SMAD3 inh: inconclusive; HT1080 IDH1KD tx: 0%; HT1080-NT tox: -4%

How did O=C1c2ccccc2C(c2nc3ccccc3[nH]2)N1Cc1ccco1 (stereo not drawn) do in these assays?
HepG2 tox: -2%; DT40 TDP1 CPT: 5%; DT40 TDP1 no CPT: -2%; TGFb SMAD3 inh: -16%; HT1080 IDH1KD tx: 1%; HT1080-NT tox: 19%

Results for COC(=O)C1=C(N)N(c2ccccc2C(F)(F)F)C2=C(C(=O)CCC2)C1c1ccc2c(c1)OCO2 (stereo not drawn) ?
HepG2 tox: 6%; DT40 TDP1 CPT: 23µM*; DT40 TDP1 no CPT: inconclusive; TGFb SMAD3 inh: 0%; HT1080 IDH1KD tx: -12%; HT1080-NT tox: -15%

What do the screens show for `NC(=S)N/N=C/c1ccc(OC(=O)c2cccnc2)cc1`?
HepG2 tox: 13%; DT40 TDP1 CPT: 2%; DT40 TDP1 no CPT: 0%; TGFb SMAD3 inh: 8%; HT1080 IDH1KD tx: 5%; HT1080-NT tox: 9%

What do the screens show for `Cc1cnc(-c2nc3ccccc3n2C(C(=O)NC(C)(C)C)c2ccncc2)cn1` (stereo not drawn)?
DT40 TDP1 CPT: -13%; DT40 TDP1 no CPT: -16%; HT1080 IDH1KD tx: -16%; HT1080-NT tox: -20%

Results for COc1ccc(C2NC(=O)c3sc4nc(C)c(C(C)=O)c(-c5ccc(Cl)cc5)c4c3N2)cc1 (stereo not drawn) ?
HepG2 tox: -5%; DT40 TDP1 CPT: inconclusive; DT40 TDP1 no CPT: inconclusive; TGFb SMAD3 inh: -5%; HT1080 IDH1KD tx: 2%; HT1080-NT tox: 5%

What do the screens show for `CC1OC(OC2C(CO)OC(OC3C(CO)OC(O)C(O)C3O)C(O)C2O)C(O)C(O)C1NC1C=C(CO)C(O)C(O)C1O` (stereo not drawn)?
DT40 TDP1 CPT: -10%; DT40 TDP1 no CPT: -2%

Results for CC1(C)CC(=O)C=C(NNC(=O)c2ccccc2)C1 ?
HepG2 tox: 14%; DT40 TDP1 CPT: -1%; DT40 TDP1 no CPT: -13%; TGFb SMAD3 inh: -35%; HT1080 IDH1KD tx: 0%; HT1080-NT tox: 15%

What do the screens show for `COCc1cc(C)n(CC(=O)N2CCCC2)c(=O)c1C#N`?
HepG2 tox: 24%; DT40 TDP1 CPT: -19%; DT40 TDP1 no CPT: 17%; TGFb SMAD3 inh: 1%; HT1080 IDH1KD tx: -1%; HT1080-NT tox: 4%

How did CC1(C)CC(=O)C2=C(C1)OC(N)=C(C#N)C2c1cn(-c2ccccc2)nc1-c1ccccc1 (stereo not drawn) do in these assays?
HepG2 tox: -35%; DT40 TDP1 CPT: inconclusive; DT40 TDP1 no CPT: inconclusive; TGFb SMAD3 inh: inconclusive; HT1080 IDH1KD tx: inconclusive; HT1080-NT tox: 15µM*

What do the screens show for `O=[N+]([O-])c1ccc(COc2ccc(-c3[nH]ncc3-c3ccccc3)c(O)c2)cc1`?
HepG2 tox: -65%; DT40 TDP1 CPT: inconclusive; DT40 TDP1 no CPT: inconclusive; TGFb SMAD3 inh: inconclusive; HT1080 IDH1KD tx: inconclusive; HT1080-NT tox: inconclusive

What do the screens show for `CC1(C)CC(=NOC(=O)c2ccccc2)CC(C)(C)N1O`?
HepG2 tox: 1%; DT40 TDP1 CPT: -4%; DT40 TDP1 no CPT: -28%; TGFb SMAD3 inh: -17%; HT1080 IDH1KD tx: 9%; HT1080-NT tox: 19%

What do the screens show for `COc1ccc(-n2c(=O)c3c(c4cc(OC)ccc4n3C)n(Cc3c(F)cccc3Cl)c2=O)cc1`?
HepG2 tox: -2%; DT40 TDP1 CPT: -3%; DT40 TDP1 no CPT: -13%; TGFb SMAD3 inh: 33%

How did COc1cc(-c2nnc(COc3ccc4ccccc4c3)o2)cc(OC)c1OC do in these assays?
HepG2 tox: -15%; DT40 TDP1 CPT: inconclusive; DT40 TDP1 no CPT: 26µM*; TGFb SMAD3 inh: 4%; HT1080 IDH1KD tx: -3%; HT1080-NT tox: -16%

How did CCOC(=O)c1ccccc1NC1c2ccccc2C(=O)N1c1cc(C)ccn1 (stereo not drawn) do in these assays?
HepG2 tox: -16%; DT40 TDP1 CPT: 23µM*; DT40 TDP1 no CPT: inconclusive; TGFb SMAD3 inh: -13%; HT1080 IDH1KD tx: -9%; HT1080-NT tox: 4%

How did CC(C)CC(O)(c1ccccc1)C(CN1CCOCC1)c1ccccc1 (stereo not drawn) do in these assays?
HepG2 tox: -17%; DT40 TDP1 CPT: inconclusive; DT40 TDP1 no CPT: 21µM*; TGFb SMAD3 inh: 2%; HT1080 IDH1KD tx: inconclusive; HT1080-NT tox: inconclusive

How did COC(=O)[C@@]12C[C@@H](CC(=O)NCc3ccc(C)o3)C(=O)N(Cc3cccc4ccccc34)C1=CCC(C)(C)C2 do in these assays?
DT40 TDP1 CPT: 21µM*; DT40 TDP1 no CPT: 16µM*; HT1080 IDH1KD tx: -26%; HT1080-NT tox: inconclusive

What do the screens show for `CCOc1ccc(-c2cc3c(=O)n(Cc4nc(-c5ccccc5OCC)oc4C)ccn3n2)cc1Cl`?
HepG2 tox: -5%; DT40 TDP1 CPT: -6%; DT40 TDP1 no CPT: -1%; TGFb SMAD3 inh: 1%
